Reference: PubChem BioAssay (EPA / NIEHS)
Inconclusive results are not listed. Calls of active or inactive are those of the source. How the source made its calls, unless noted: active means hit-call score of the fitted dose curve at least 0.9, where 1 is the maximum; inactive means score below 0.9.

Columns and labels:
[1] = ATG_TCF_b_cat_CIS: Attagene CIS-FACTORIAL HepG2 Assay for human T-Cell-Factor with beta-catenin (TCF/b-cat) (AID 2282965); settings: HepG2 TCF/beta-catenin cis-reporter transcription, actives raise or lower the signal
Procedure, shortened: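 In this cis-format system, transfected HepG2 cells report endogenous transcription factor activity. Readout after 24 h exposure is reporter transcript abundance from RT-PCR and capillary electrophoresis, analysed for gain or loss of signal versus DMSO.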

[2] = ATG_TAL_CIS: Attagene CIS-FACTORIAL HepG2 Assay for human TAL Basal Promoter (AID 2282966); settings: HepG2 Attagene cis-factorial TAL promoter reporter; actives raise or lower the signal;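 further: background control endpoint measuring basal TAL promoter reporter mRNA not a specific factor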
Procedure, shortened: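 HepG2, transient MRTU transfection, 24 h compound exposure; RNA → oligo(dT) RT → PCR → 6-FAM primer extension → HpaI digest → CE fluorescence. Bidirectional curve fit vs DMSO. Background-control readout.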

[3] = ATG_TGFb_CIS: Attagene CIS-FACTORIAL HepG2 Assay for human Transforming Growth Factor (TGF) (AID 2282967); settings: HepG2 Attagene CIS TGFb reporter, mRNA transcription; actives raise or lower the signal
Procedure, shortened: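 Transcript-level reporter readout: HepG2 transfectants, 24 h exposure, RNA to cDNA, reporter-specific PCR, fluorescent primer extension, capillary sizing against ROX standards. Gain- or loss-of-signal relative to DMSO.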

[4] = ATG_VDRE_CIS: Attagene CIS-FACTORIAL HepG2 Assay for human Vitamin D Receptor Element (VDRE) (AID 2282968); settings: HepG2 VDRE cis-reporter transcription, actives raise or lower the signal
Procedure, shortened: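 Steps: transfect HepG2 with multiple reporter transcription units; dose chemicals 24 h; isolate RNA; RT-PCR; label with 6-FAM primer extension; HpaI digest; capillary electrophoresis. Curves fitted both directions against DMSO.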

[5] = biological target: Estrogen receptor (Homo sapiens) (UniProt P03372); test: ATG_ERa_TRANS: Attagene TRANS-FACTORIAL HepG2 Assay for human Estrogen Receptor alpha (ERa) (AID 2282970; active means hit-call score of the fitted dose curve at least 0.9, where 1 is the maximum); settings: HepG2 Attagene TRANS ERa GAL4 reporter, mRNA
Chain of Estrogen receptor (Homo sapiens) (P03372 whole entry, looked up, the tested form may be a part): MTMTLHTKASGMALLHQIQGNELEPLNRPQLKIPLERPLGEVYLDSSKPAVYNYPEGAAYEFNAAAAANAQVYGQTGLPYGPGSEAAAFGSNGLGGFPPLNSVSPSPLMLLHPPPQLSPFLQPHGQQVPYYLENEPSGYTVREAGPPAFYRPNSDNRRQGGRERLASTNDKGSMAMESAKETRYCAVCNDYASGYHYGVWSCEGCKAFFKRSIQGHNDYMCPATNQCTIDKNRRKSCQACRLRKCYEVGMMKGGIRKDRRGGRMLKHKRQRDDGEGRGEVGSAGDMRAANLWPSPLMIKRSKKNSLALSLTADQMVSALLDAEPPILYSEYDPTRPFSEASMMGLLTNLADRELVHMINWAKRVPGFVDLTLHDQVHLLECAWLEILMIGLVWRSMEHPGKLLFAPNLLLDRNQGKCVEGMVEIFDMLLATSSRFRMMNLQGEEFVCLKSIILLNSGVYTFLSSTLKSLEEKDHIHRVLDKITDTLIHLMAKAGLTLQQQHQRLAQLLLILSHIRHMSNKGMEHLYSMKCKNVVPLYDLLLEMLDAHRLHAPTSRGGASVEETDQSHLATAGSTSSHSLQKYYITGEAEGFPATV
Procedure, shortened: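 Reporter mRNA induction after 24 hours, detected by fluorescent RT-PCR and capillary electrophoresis, gives the read-out. Cells are HepG2 transiently transfected with GAL4-UAS reporter transcription units responding to chimeric NR-Gal4. Activity is taken as gain of signal over DMSO baseline.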

[6] = biological target: Nuclear receptor subfamily 1 group I member 3 (Homo sapiens) (UniProt Q14994); test: ATG_CAR_TRANS: Attagene TRANS-FACTORIAL HepG2 Assay for human Constitutive Androstane Receptor (CAR) (AID 2282969; active means hit-call score of the fitted dose curve at least 0.9, where 1 is the maximum;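 further: activators raise reporter mRNA above DMSO so AC50 marks induction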); settings: HepG2 Attagene TRANS-FACTORIAL CAR reporter
Chain of Nuclear receptor subfamily 1 group I member 3 (Homo sapiens) (Q14994 whole entry, looked up, the tested form may be a part): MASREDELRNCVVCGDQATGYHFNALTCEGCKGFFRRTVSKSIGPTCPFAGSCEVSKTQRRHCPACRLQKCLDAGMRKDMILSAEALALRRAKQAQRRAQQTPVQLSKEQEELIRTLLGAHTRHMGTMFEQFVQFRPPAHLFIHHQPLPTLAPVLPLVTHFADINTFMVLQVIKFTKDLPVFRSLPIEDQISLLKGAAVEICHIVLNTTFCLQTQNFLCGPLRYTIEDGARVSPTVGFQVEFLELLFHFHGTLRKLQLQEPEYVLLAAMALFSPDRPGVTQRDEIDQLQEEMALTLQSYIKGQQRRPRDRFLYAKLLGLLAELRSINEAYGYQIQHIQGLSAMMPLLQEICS
Procedure, shortened: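 Steps: transient transfection of HepG2 with multiple GAL4-UAS reporter units; 24 h compound incubation; RNA isolation, RT-PCR, 6-FAM primer extension, HpaI digest; capillary electrophoresis. Gain-of-signal relative to DMSO negative control.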

[7] = biological target: X-box-binding protein 1 (Homo sapiens) (UniProt P17861); test: ATG_Xbp1_CIS: Attagene CIS-FACTORIAL HepG2 Assay for human X-box Binding Protein 1 (XBP1) (AID 2282972); settings: HepG2 XBP1 cis-element reporter, Attagene multiplex; actives raise or lower the signal
Chain of X-box-binding protein 1 (Homo sapiens) (P17861 whole entry, looked up): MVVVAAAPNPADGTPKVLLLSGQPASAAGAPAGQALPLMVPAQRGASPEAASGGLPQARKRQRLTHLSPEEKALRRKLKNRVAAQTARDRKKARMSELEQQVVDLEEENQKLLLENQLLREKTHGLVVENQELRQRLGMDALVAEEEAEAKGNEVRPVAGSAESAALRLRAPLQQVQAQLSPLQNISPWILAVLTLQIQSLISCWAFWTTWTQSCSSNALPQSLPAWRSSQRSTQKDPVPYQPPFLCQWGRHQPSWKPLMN
Procedure, shortened: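 Changes in reporter transcript abundance, read by RT-PCR and capillary electrophoresis, reflect endogenous transcription factor activity. Transfected HepG2 cells received compound for 24 hours; DMSO defined baseline for bidirectional analysis.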

[8] = ATG_M_19_TRANS: Attagene TRANS-FACTORIAL HepG2 Assay for M19 Transcription Factor (Internal Marker) (AID 2282974; active means hit-call score of the fitted dose curve at least 0.9, where 1 is the maximum); settings: HepG2 Attagene TRANS-FACTORIAL M19 internal marker reporter
Procedure, shortened: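 Background-control readout: after 24 h chemical exposure of transfected HepG2 carrying GAL4-driven reporter units, RNA was reverse-transcribed, amplified, fluorescently labeled and sized by capillary electrophoresis; gain-of-signal fit against DMSO.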

[9] = ATG_GAL4_TRANS: Attagene TRANS-FACTORIAL HepG2 Assay for GAL4 (Internal Marker) (AID 2282976; active means hit-call score of the fitted dose curve at least 0.9, where 1 is the maximum); settings: HepG2 Attagene TRANS GAL4 internal marker reporter
Procedure, shortened: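 RT-PCR/capillary electrophoresis readout of reporter mRNA. HepG2, transient MRTU transfection (GAL4-UAS reporters), 24 h compound exposure. Background-control endpoint, positive direction vs DMSO baseline.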

[10] = biological target: Steroid hormone receptor ERR1 (Homo sapiens) (UniProt P11474); test: ATG_ERRa_TRANS: Attagene TRANS-FACTORIAL HepG2 Assay for human Estrogen-Related Receptor alpha (ERRa) (AID 2282971; active means hit-call score of the fitted dose curve at least 0.9, where 1 is the maximum); settings: HepG2 Attagene TRANS reporter, ERRa transactivation
Chain of Steroid hormone receptor ERR1 (Homo sapiens) (P11474 whole entry, looked up, the tested form may be a part): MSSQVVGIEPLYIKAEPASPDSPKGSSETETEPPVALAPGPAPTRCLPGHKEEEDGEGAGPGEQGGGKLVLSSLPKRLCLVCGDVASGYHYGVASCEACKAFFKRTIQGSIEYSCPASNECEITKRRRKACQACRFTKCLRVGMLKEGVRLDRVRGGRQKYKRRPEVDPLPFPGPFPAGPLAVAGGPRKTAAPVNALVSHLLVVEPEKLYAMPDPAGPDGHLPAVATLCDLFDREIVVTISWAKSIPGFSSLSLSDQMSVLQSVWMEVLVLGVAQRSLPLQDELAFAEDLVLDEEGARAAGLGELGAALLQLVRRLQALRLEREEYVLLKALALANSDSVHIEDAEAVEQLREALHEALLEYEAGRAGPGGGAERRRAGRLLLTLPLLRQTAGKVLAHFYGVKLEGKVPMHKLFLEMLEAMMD
Procedure, shortened: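 Transfected HepG2, 24 h dosing, ERRa-Gal4 chimera driving GAL4-UAS reporter. Readout: reporter mRNA via RT-PCR plus capillary electrophoresis (fluorescence). Positive direction vs DMSO control.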

Measured: AC50

CCCCCCCCCCCCCCCCC
inactive: [1] | [2] | [3] | [4] | [5]

F[Si-2](F)(F)(F)(F)F
inactive: [1] | [2] | [3] | [4]

N#Cc1ccccc1O
inactive: [1] | [2] | [3] | [4]

OCCCCl
not listed: [5] | [10]
inactive: all other assays above

O=C=Nc1cccc2c(N=C=O)cccc12
not listed: [5]
inactive: all other assays above

OCCCC(F)(F)C(F)(F)C(F)(F)C(F)(F)C(F)(F)C(F)(F)C(F)(F)C(F)(F)F
active: [1] 28.9 µM | [5] 10.9 µM
inactive: [2] | [3] | [4] | [7]

Nc1c(Br)cc([N+](=O)[O-])cc1Br
not listed: [6] | [8]
inactive: all other assays above

O=C1OC(=O)c2ccc3c4c(ccc1c24)C(=O)OC3=O
not listed: [6] | [8] | [10]
inactive: all other assays above

Oc1ccc2c(c1)CCC2
active: [5] 22.6 µM
not listed: [6] | [8] | [10]
inactive: all other assays above

OCC(O)CC(F)(F)C(F)(F)C(F)(F)C(F)(F)C(F)(F)C(F)(F)C(F)(F)C(F)(F)F (stereo not given)
active: [5] 9.15 µM
not listed: [6] | [7] | [10]
inactive: all other assays above

FC(F)(F)C(F)(F)C(F)(F)C(F)(F)C(F)(F)C(F)(F)C(F)(F)CCI
not listed: [5] | [6] | [7]
inactive: all other assays above

CN(C)C(C)(C)CO
not listed: [6] | [10]
inactive: all other assays above

C[Si](Cl)(Cl)CCC(F)(F)C(F)(F)C(F)(F)C(F)(F)C(F)(F)C(F)(F)F
not listed: [6] | [8] | [10]
inactive: all other assays above

CCOC(=O)CC(=O)C(F)(F)C(F)(F)F
not listed: [6] | [10]
inactive: all other assays above

CCCCCCCC/C=C\CCCCCCCC(=O)N(C)CC(=O)O
inactive: [1] | [2] | [3] | [4] | [5] | [8]

O=C1C=CC(=O)N1c1ccccc1
not listed: [6] | [10]
inactive: all other assays above

CCCCCCCCCCCCCC[P+](CCCC)(CCCC)CCCC
active: [4] 897 nM | [7] 834 nM
not listed: [6] | [10]
inactive: all other assays above

OCC(O)CC(F)(F)C(F)(F)C(F)(F)C(F)(F)F (stereo not given)
inactive: [1] | [2] | [3] | [4] | [10]

COC(F)(C(F)F)C(F)(F)F (stereo not given)
not listed: [6] | [8] | [10]
inactive: all other assays above

OCC(F)(F)C(F)(F)C(F)(F)C(F)(F)C(F)(F)C(F)(F)CO
active: [5] 0.0538 µM
inactive: [1] | [2] | [3] | [4] | [8]

OC(O)C(F)(F)C(F)(F)F
not listed: [6] | [8] | [10]
inactive: all other assays above

COCCC(=O)OC
not listed: [6] | [10]
inactive: all other assays above

CCCCCC/C=C/CCCCCCCC(=O)O
not listed: [6] | [9] | [10]
inactive: all other assays above

CCN(CC)c1ccc2c(c1)Oc1cc(N(CC)CC)ccc1C21OC(=O)c2ccccc21
active: [1] 50 µM | [4] 1320 nM
inactive: [2] | [3] | [5] | [7] | [9]

O=C(O)CCC(F)(F)C(F)(F)C(F)(F)C(F)(F)C(F)(F)C(F)(F)C(F)(F)F
active: [1] 150 µM
inactive: [2] | [3] | [4] | [5] | [8]

NC(=O)C(F)(F)C(F)(F)C(F)(F)C(F)(F)C(N)=O
not listed: [6] | [10]
inactive: all other assays above

CCc1cccc(C)c1N(C(=O)C(=O)O)C(C)COC (stereo not given)
not listed: [6] | [7] | [10]
inactive: all other assays above
